Assay outcomes deposited in PubChem BioAssay by The Scripps Research Institute Molecular Screening Center.
Rows were chosen to be rich in hits. Some 2.4% of all compounds tested hit in one or more screens of this group.
ULK1 inh = inhibitors of human ULK1 kinase; O75385; AlphaScreen Atg13 phosphorylation by ULK1, luminescence; inhibition, % at 5.96 µM; 30,000 compounds, 1.9% hits; AID 1259251; in the data active = inhibition above about 43%;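 note: 0% = median of compound wells and 100% = no enzyme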
ASK1 inh = inhibitors of human ASK1 kinase; Q99683; AlphaScreen MKK6 phosphorylation by ASK1, luminescence; inhibition, % at 7.44 µM; 22,000 compounds, 0.99% hits; AID 1159602; in the data active = inhibition above about 35%;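 note: 0% = median of compound wells and 100% = no enzyme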
* = called active by the depositor; x = no result given.

SMILES	ULK1 inh	ASK1 inh
COc1ccc(CCNc2nc(-c3csc4ccccc34)nc3c2ncn3CCN2CCCC2=O)cc1	-73	-3
CN(C)[C@@H]1C(=O)C(C(=O)NCN2CCCC2)=C(O)[C@@]2(O)C(=O)C3=C(O)c4c(O)cccc4[C@@](C)(O)C3CC12 (stereo partly drawn)	28	x
Oc1ccc(CCNc2nc(Nc3ccncc3)nc3nc[nH]c23)cc1	51*	-71
Cc1c[nH]c(=O)c2cccc(NC3CCN(C(=O)C(N)c4ccc(Br)cc4)CC3)c12 (stereo not drawn)	14	11
CN1CCN(C(=O)c2ccc(-c3nc(Nc4ccc(N5CCOCC5)cc4)c4ncn(C5CCCCC5)c4n3)cc2)CC1	1	13
COc1cc(Nc2nc(N3CCC(N4CCOCC4)CC3)nc3c2ncn3C(C)C)cc(OC)c1OC	0	5
c1ccc(Nc2nc(Nc3ccc(N4CCOCC4)cc3)nc3c2ncn3-c2ccsc2)cc1	41	29
O=C(NCCc1ccc(O)cc1)c1csc(Nc2nccc3ccccc23)n1	-2	-4
Nc1ccnc(NCc2ccccc2)c1	9	11
O=C(Cc1ccc(F)cc1)Nc1cc(Nc2ccccc2CO)c(C(F)(F)F)cn1	18	13
Cn1nc(-c2ccnc(Nc3ccc(N4CCOCC4)cc3)c2)cc1NC(=O)Cc1ccccc1	-11	26
COc1ccc(CCNC(=O)c2cc(N3CCc4ccccc4C3)nc3ccccc23)cc1	2	-22
CCOc1ccc(C[C@@H](N)c2nc3ccc(-c4cn[nH]c4)cc3c(=O)[nH]2)cc1	-10	12
CNC(=O)c1ccccc1Nc1nc(Nc2ccc(-n3cnc(N4CCOCC4)n3)cc2)ncc1Cl	36	-27
Cc1ccc(-c2cccc3cnc(Nc4ccc(C(=O)N5CCCC5)cc4)nc23)cn1	63*	-14
c1ccc(Nc2nc(Nc3cccnc3)nc3c2ncn3-c2ccsc2)cc1	27	0
CC(C)n1cnc2c(NCCc3ccc(O)cc3)nc(NCCN3CCOCC3)nc21	-2	-12
COc1cc(Nc2cc(Nc3ccncn3)ncn2)cc(OC)c1OC	43*	1
Cc1nc(C)n(-c2ccc(Nc3ncc4ccc(-c5cn[nH]c5)cc4n3)cc2)n1	36	-41
CNC[C@H](O)c1ccc(O)c(O)c1	0	x
Cc1cnc(Nc2ccc(-n3ccnc3)cc2)nc1N	23	-12
COc1cc2nc(N3CCOCC3)nc(Nc3ccc(N4CCOCC4)cc3)c2cc1OC	-11	10
CN(C)c1ccc(C(=C2C=CC(=[N+](C)C)C=C2)c2ccc(N(C)C)cc2)cc1	80*	x
c1ccc(CNc2nc(N3CCc4ccccc4C3)nc3nc[nH]c23)cc1	-10	0
COc1cc(Nc2nccc(NCc3ccccc3)n2)cc(OC)c1OC	-4	5
SMILES	ULK1 inh	ASK1 inh
COc1cc(Nc2nccc(NCCCN3CCCC3=O)n2)cc(OC)c1OC	52*	-1
N[C@@H](Cc1ccc(Br)cc1)C(=O)N1CCC(c2nc(-c3ccncc3)no2)C1 (stereo partly drawn)	3	-5
COc1cc(N2CCOCC2)ccc1Nc1cc(Nc2ccccc2NC(C)=O)c(C(F)(F)F)cn1	88*	11
CCn1c(C(N)c2ccc(OC)cc2)nc2cc(F)c(-c3ccnc(N)n3)cc21 (stereo not drawn)	5	-4
Cc1cnc(N2CCOCC2)nc1NCc1cccnc1	4	-3
CNC(=O)c1ccccc1Nc1cc(NC(=O)Cc2cccs2)ncc1C(F)(F)F	46*	4
Cc1cnc(Nc2ccc(-n3ccnc3)cc2)nc1NCCCN1CCCC1=O	69*	-9
O=C(Nc1ccc(N2CCOCC2)cc1)c1cccc(Nc2ccncc2)c1	70*	-18
CN(C)CCN(C)c1nc(C2COc3ccccc3O2)nc2ccc(-c3cn[nH]c3)cc12 (stereo not drawn)	12	28
N[C@@H]1CC[C@@H](C(=O)Nc2ccc3[nH]ncc3c2)C1	65*	-3
Nc1cccc(-c2nc(NCc3cccnc3)c3[nH]cnc3n2)c1	69*	-12
COc1cc(N2CCOCC2)ccc1Nc1cc(NCc2ccccc2)c(C(F)(F)F)cn1	18	1
Cn1cc(-c2nc(Nc3ccc(-n4cnc(N5CCC(O)CC5)n4)cc3)ncc2Cl)cn1	71*	-95
CC(=O)c1cccc(-c2nc3ccc(C(=O)NCc4cccc(C(F)(F)F)c4)cc3s2)c1	-12	-10
Cc1ccc(-c2ncn(-c3ccc(Nc4ncc(Cl)c(-c5cnn(C)c5)n4)cc3)n2)cn1	7	16
C=CCN1CCN(c2c(Cl)cccc2NC(=O)c2cc3ccccc3[nH]2)CC1	9	-23
Cc1cc(C)cc(NC(=O)N2CCc3nc4ccccn4c(=O)c3C2)c1	11	x
Cc1ccccc1OCc1nc2ccc(-c3cn[nH]c3)cc2c(=O)[nH]1	-14	14
CN(C)CCCOc1cc(-c2cn[nH]c2)c(F)cc1NC(=O)C1COc2ccccc2O1 (stereo not drawn)	6	10
Cn1cc(-c2ccc3cnc(Nc4ccc(-n5cnc(-c6ccccn6)n5)cc4)nc3c2)cn1	17	8
Cc1noc(C)c1-c1nc(Nc2ccc(N3CCOCC3)cc2)c2ncn(C3CCCCC3)c2n1	50*	7
Cn1cc(-c2ccc3cnc(Nc4ccc(N5CCOCC5)nc4)nc3c2Cl)cn1	78*	22
CCN(CC)CCC(=O)N1c2ccccc2Sc2ccc(C(F)(F)F)cc21	45*	x
O=C(Nc1nc(CC(=O)N2CCN(c3cccc(Cl)c3)CC2)cs1)NC1CCCC1	-7	x
CNC(=O)c1ccccc1Nc1cc(NC(=O)Cc2ccc(OC)cc2)ncc1C#N	18	-8
SMILES	ULK1 inh	ASK1 inh
Cc1ncn(-c2ccc(Nc3ncc(Cl)c(-c4ccnn4C)n3)cc2)n1	64*	-8
CCNc1nc2ccc(C(=O)NCc3nc4ccccc4[nH]3)cc2s1	2	-3
COC1=C(N)C(=O)c2nc(-c3nc(C(=O)O)c(C)c(-c4ccc(OC)c(OC)c4O)c3N)ccc2C1=O	84*	x
CNS(=O)(=O)c1ccccc1Nc1nc(Nc2cc(OC)ccc2OC)ncc1Br	64*	-3
O=C1CCCN1CCCNc1nc(NCc2cccnc2)c2ncn(-c3ccsc3)c2n1	13	-12
Cc1ccc(-c2ncn(-c3ccc(Nc4nccc(-c5ccc(N)nc5)n4)cc3)n2)cn1	-26	4
c1ccc(CN2CCC(Nc3nccc(Nc4ccc(N5CCOCC5)cc4)n3)CC2)cc1	14	16
CN(C)c1cccc(Nc2nc(NC3CCN(Cc4ccccc4)CC3)c3ncn(-c4ccccc4)c3n2)c1	10	10
N#C/C(=C\c1cccc(Br)c1)C(=O)Nc1cc([N+](=O)[O-])ccc1F	39	x
NCC(=O)N1CCC(C(=O)Nc2nc3ccc(-c4ccncc4)cc3s2)CC1	22	4
O=C(Cc1ccc2c(c1)OCO2)Nc1cc(Nc2ccccc2-c2ncn[nH]2)c(C(F)(F)F)cn1	-18	-2
N#Cc1c(Cl)cccc1N(C(=O)c1cccc2ccccc12)C(=O)c1cccc2ccccc12	-4	6
COc1ccc(-c2cncc(-c3cc(N4CCN(CCO)CC4)nc(C)n3)c2)cc1	-1	x
Cc1cccc2nc3c(c(=O)n12)CN(C(=O)CC(C)C)CC3	-5	x
O=S(=O)(O)c1ccccc1O	-3	x
